Source: PubChem BioAssay (several laboratories)
p97 inhibitor = inhibitors of human p97 ATPase, primary screen, biochemical; Transitional endoplasmic reticulum ATPase (Homo sapiens), P55072; recombinant p97 ATPase, Kinase-Glo ATP luminescence, 3 h; inhibition, % at 8 µM; 0.42% of 220,000 active; in the data active means inhibition above about 15%;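 further: 0% = DMSO vehicle and 100% = wells lacking enzyme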
PfM18AAP inh = PfM18AAP inhibitors, malaria aminopeptidase, primary screen, biochemical, QFRET, recombinant enzyme | H-Glu-NHMec fluorogenic cleavage | inhibition, % at 7.35 µM | 1.2% of 290,000 active;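 active means inhibition above the campaign mean inhibition over all tested compounds plus 3 SD, cut at about 28% in these data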;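 further: 0% = plate median of test compound wells and 100% = 2 mM ZnCl2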
SUMO HTRF inh = inhibitors of in vitro SUMOylation cascade, primary screen, biochemical, HTRF, uHTS; SUMO-conjugating enzyme UBC9 (Homo sapiens), P63279; HTRF SUMOylation assay, SAE1/SAE2 + UBC9; inhibition, % at 35 µM; 0.36% of 290,000 active; AID 2006, 2009; in the data active means inhibition above about 50%, passing the limit was not always enough; inconclusive means no clear call, values can overlap the other calls
Target sequence (P63279 whole entry, looked up): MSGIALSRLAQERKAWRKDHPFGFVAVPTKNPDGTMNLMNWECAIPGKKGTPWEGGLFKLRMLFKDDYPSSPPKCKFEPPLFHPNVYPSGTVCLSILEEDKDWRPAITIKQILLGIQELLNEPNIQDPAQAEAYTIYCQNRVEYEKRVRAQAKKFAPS
G6PDH counter = L. mesenteroides G6PDH inhibitors, counter-screen for G6PDH-coupled screening assays, biochemical, Leuconostoc mesenteroides enzyme; 0.12% of 200,000 active; Purified L. mesenteroides G6PDH, diaphorase/resazurin coupled fluorescence, 45 min; glucose-6-phosphate dehydrogenase [Leuconostoc mesenteroides]; inhibition, % at 5 µM; AID 1020, 2008; in the data active means inhibition above about 50%
HDAC3 inhib = HDAC3 deacetylase inhibitors, primary screen, biochemical, fluorescence, cell-free homogeneous | Histone deacetylase 3 (Homo sapiens), O15379 | recombinant HDAC3, fluorogenic peptide/trypsin coupled | inhibition, % at 8.3 µM | 0.15% of 320,000 active | AID 2718, 2010; in the data active means inhibition above about 26%, passing the limit was not always enough; inconclusive means no clear call, values can overlap the other calls
PHOSPHO1 inh = PubChem AID 1565. Phosphoethanolamine/phosphocholine phosphatase (Homo sapiens), Q8TCT1. recombinant PHOSPHO1, absorbance phosphatase assay. inhibition, % at 13.3 µM. 1.1% of 290,000 active; in the data active means inhibition above about 60%
Target sequence (Q8TCT1 whole entry, looked up): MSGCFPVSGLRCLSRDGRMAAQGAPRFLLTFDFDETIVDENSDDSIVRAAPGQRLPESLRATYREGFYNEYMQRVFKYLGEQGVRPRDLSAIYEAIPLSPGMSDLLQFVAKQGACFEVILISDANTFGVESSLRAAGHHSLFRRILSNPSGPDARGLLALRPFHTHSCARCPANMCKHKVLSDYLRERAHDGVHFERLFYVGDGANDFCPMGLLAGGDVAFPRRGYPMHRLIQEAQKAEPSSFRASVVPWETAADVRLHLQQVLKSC
* marks the source's active call; other numbers are inactive results. Hits are enriched below; roughly 2.5% of the tested compounds scored in any of these assays.

How did CCOC(=O)c1cc(S(=O)(=O)NCc2ccc3c(c2)OCO3)cn1C do in these assays?
PfM18AAP inh: 2; SUMO HTRF inh: 11; HDAC3 inhib: 1; PHOSPHO1 inh: 62*

Results for COc1ccc(CCNc2nc(-c3ccncc3)cs2)cc1OC ?
p97 inhibitor: 8; PfM18AAP inh: -4; SUMO HTRF inh: -12; HDAC3 inhib: -2; PHOSPHO1 inh: 13

How did C=CCc1c(O)nc(SCC(=O)c2ccccc2)[nH]c1=O do in these assays?
p97 inhibitor: 5; PfM18AAP inh: 4; SUMO HTRF inh: -8; G6PDH counter: -6; HDAC3 inhib: 37*; PHOSPHO1 inh: 16

Results for O=C(NC1CC1)C1CCN(C2CCN(C(=O)CC3=CCCCC3)CC2)CC1 ?
p97 inhibitor: 2; PfM18AAP inh: -2; SUMO HTRF inh: -5; G6PDH counter: 11; HDAC3 inhib: 1; PHOSPHO1 inh: 12

What do the screens show for `COc1ccccc1C(=O)C1CCCN(C(=O)c2ccco2)C1` (configuration not stated)?
PfM18AAP inh: -6; SUMO HTRF inh: -4; HDAC3 inhib: 0; PHOSPHO1 inh: 16

What do the screens show for `CCOC(=O)C1(CCOc2ccccc2)CCN(Cc2cccc3nonc23)CC1`?
p97 inhibitor: 2; PfM18AAP inh: 0; SUMO HTRF inh: -30; G6PDH counter: 8; HDAC3 inhib: 4; PHOSPHO1 inh: 60*

Results for O=C(CC1S/C(=N/N=C2CCCCCC2)NC1=O)Nc1ccc(Br)cc1F (configuration not stated) ?
PfM18AAP inh: 6; SUMO HTRF inh: -21; HDAC3 inhib: -6; PHOSPHO1 inh: 9

Results for CCn1cnc2cc(NC(=O)c3ccco3)ccc21 ?
p97 inhibitor: -1; PfM18AAP inh: -4; SUMO HTRF inh: 22; G6PDH counter: 7; HDAC3 inhib: 1; PHOSPHO1 inh: -1

What do the screens show for `O=C(NC(=S)NNS(=O)(=O)c1ccccc1)c1cccnc1`?
p97 inhibitor: 2; PfM18AAP inh: 31*; SUMO HTRF inh: -6; G6PDH counter: 14; HDAC3 inhib: 5; PHOSPHO1 inh: 8

How did Cc1sc2nc3ccc(NCc4ccco4)nn3c(=O)c2c1C do in these assays?
p97 inhibitor: 5; PfM18AAP inh: 4; SUMO HTRF inh: 56*; G6PDH counter: 6; HDAC3 inhib: -7; PHOSPHO1 inh: 31

How did C/C(CCC(C)C)=N\NC(=S)Nc1cc(S(=O)(=O)N2CCOCC2)ccc1N1CCOCC1 do in these assays?
p97 inhibitor: 5; PfM18AAP inh: 28*; SUMO HTRF inh: -1; G6PDH counter: 7; HDAC3 inhib: 5; PHOSPHO1 inh: -127

What do the screens show for `Cc1cnc(C(=O)NNC(=O)c2ccc(Br)cc2)cn1`?
HDAC3 inhib: -9

What do the screens show for `CN(C)c1ccc(N2C(=O)CSC2=S)cc1`?
p97 inhibitor: 9; PfM18AAP inh: 21; SUMO HTRF inh: 73*; G6PDH counter: 5; HDAC3 inhib: -2; PHOSPHO1 inh: -9

How did O=C(Nc1c2c(nn1-c1ccc([N+](=O)[O-])cc1)CS(=O)(=O)C2)c1ccco1 do in these assays?
PfM18AAP inh: -5; SUMO HTRF inh: 7; HDAC3 inhib: 8; PHOSPHO1 inh: 32

How did Cc1ccc(CNC(=O)CCSCc2ccccc2F)cc1 do in these assays?
PfM18AAP inh: 1; SUMO HTRF inh: 5; HDAC3 inhib: 0; PHOSPHO1 inh: 1

Results for O=[N+]([O-])c1ccc(Sc2ccccc2Cl)nc1 ?
p97 inhibitor: 6; PfM18AAP inh: 4; SUMO HTRF inh: 6; G6PDH counter: 7; HDAC3 inhib: 0; PHOSPHO1 inh: 97*

How did CCOC(=O)c1sc(NC(=O)CSc2n[nH]c(-c3ccccc3)n2)c(C#N)c1C do in these assays?
p97 inhibitor: 1; PfM18AAP inh: 20; SUMO HTRF inh: 15; G6PDH counter: -30; HDAC3 inhib: -5; PHOSPHO1 inh: 77*

Results for CC(=O)NC1=C(Nc2ccc(N(C)C)cc2)C(=O)c2ccccc2C1=O ?
PfM18AAP inh: 29*; SUMO HTRF inh: -27; HDAC3 inhib: 4; PHOSPHO1 inh: 35

How did CCc1nnc(NC(=O)CSc2nnc(CNc3ccc(Cl)cc3)o2)s1 do in these assays?
p97 inhibitor: 1; PfM18AAP inh: 26; SUMO HTRF inh: 20; G6PDH counter: 10; HDAC3 inhib: 5; PHOSPHO1 inh: 62*

How did COc1cc(C(=O)Nc2nnc(C3CC3)s2)ccc1OCc1c(C)noc1C do in these assays?
p97 inhibitor: 6; PfM18AAP inh: 4; SUMO HTRF inh: 2; G6PDH counter: 3; HDAC3 inhib: -11; PHOSPHO1 inh: 53

Results for O=C(NNC(=O)c1cc2ccccc2cc1O)NC1CCCCC1 ?
PfM18AAP inh: 29*; SUMO HTRF inh: -4; HDAC3 inhib: -5; PHOSPHO1 inh: 31

Results for Nc1nn(-c2ccccc2Cl)cc1-c1nn[nH]n1 ?
p97 inhibitor: -8; PfM18AAP inh: -8; SUMO HTRF inh: 9; HDAC3 inhib: 0; PHOSPHO1 inh: 13

What do the screens show for `Cc1ccc(NC(=O)CN2C(=O)S/C(=C/c3ccc(-c4cccc(C(=O)O)c4)o3)C2=O)cc1`?
p97 inhibitor: 4; PfM18AAP inh: -3; SUMO HTRF inh: 81*; G6PDH counter: 9; PHOSPHO1 inh: 28

Results for COc1ccc(-n2nc([N+](=O)[O-])c(=NCCCN3CCCC3=O)n2O)cc1 ?
p97 inhibitor: 6; PfM18AAP inh: 2; SUMO HTRF inh: 0; G6PDH counter: 9; HDAC3 inhib: -2; PHOSPHO1 inh: 61*

What do the screens show for `CCOC(=O)c1oc2c(C)c(O)ccc2c(=O)c1-c1nncn1-c1ccccc1`?
p97 inhibitor: 3; PfM18AAP inh: -6; SUMO HTRF inh: -1; G6PDH counter: 12; HDAC3 inhib: 7; PHOSPHO1 inh: 16

What do the screens show for `COc1ccc(OC)c(NC(=O)NCCc2c[nH]c3ccccc23)c1`?
PfM18AAP inh: 1; SUMO HTRF inh: -3; HDAC3 inhib: -3; PHOSPHO1 inh: 5

Results for NS(=O)(=O)c1ccc(CCNC(=O)CSc2nc3ccccc3c(=O)n2CC2CCCO2)cc1 (configuration not stated) ?
PfM18AAP inh: 3; SUMO HTRF inh: 2; HDAC3 inhib: -2; PHOSPHO1 inh: 49

Results for COc1cccc(OC)c1C(=O)Nc1cccc(-n2cnnn2)c1 ?
PfM18AAP inh: 2; SUMO HTRF inh: 8; HDAC3 inhib: 1; PHOSPHO1 inh: 72*
